Reference: PubChem BioAssay (NCI)
The panel holds about 83,000 compounds, 20% with a hit somewhere; the sample as a whole holds those more often.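 Note: values are percent growth. 100 is the growth of untreated cells, values between 100 and 0 indicate rising inhibition; between -100 and 0 indicates cell death.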 Unmarked numbers belong to inactive results. The source made the active and inactive calls. How the source made its calls: active means growth percent below 10; inactive means the rest.

Assays:
Test in all cases: NCI-60 one-dose screen, 48 h (100 = growth as untreated, 0 = no growth, -100 = all killed)
DU-145 prostate = conditions: 10 µM unless noted
K-562 leukemia = conditions: 10 µM unless noted
MALME-3M melanoma = conditions: 10 µM unless noted
MDA-MB-231 breast = conditions: 10 µM unless noted
RXF 393 renal = conditions: 10 µM unless noted
SF-268 CNS = conditions: 10 µM unless noted
SF-295 CNS = conditions: 10 µM unless noted
SF-539 CNS = conditions: 10 µM unless noted
UACC-257 melanoma = conditions: 10 µM
HCT-15 colon = conditions: 10 µM unless noted
HT29 colon = conditions: 10 µM unless noted
SNB-75 CNS = conditions: 10 µM unless noted
SNB-19 CNS = conditions: 10 µM unless noted
U251 CNS = conditions: 10 µM unless noted
SK-MEL-5 melanoma = conditions: 10 µM unless noted
UACC-62 melanoma = conditions: 10 µM unless noted
LOX IMVI melanoma = conditions: 10 µM unless noted
SK-MEL-28 melanoma = conditions: 10 µM unless noted
PC-3 prostate = conditions: 10 µM unless noted

| Compound | growth (DU-145 prostate) [%] | growth (K-562 leukemia) | growth (MALME-3M melanoma) | growth (MDA-MB-231 breast) [%] | growth (RXF 393 renal) | growth (SF-268 CNS) [%] | growth (SF-295 CNS) | growth (SF-539 CNS) | growth (UACC-257 melanoma) | growth (HCT-15 colon) | growth (HT29 colon) | growth (SNB-75 CNS) [%] | growth (SNB-19 CNS) [%] | growth (U251 CNS) | growth (SK-MEL-5 melanoma) [%] | growth (UACC-62 melanoma) [%] | growth (LOX IMVI melanoma) | growth (SK-MEL-28 melanoma) | growth (PC-3 prostate) [%] |
| --- | --- | --- | --- | --- | --- | --- | --- | --- | --- | --- | --- | --- | --- | --- | --- | --- | --- | --- | --- |
| Cc1ccc(NC(=O)c2ccc(CN3CCN(C)CC3)c(I)c2)cc1Oc1ccc(-c2[nH]nc3ncnc(N)c23)cc1 | 99.6 | 1.61% (active) | -72.7% (active) | 39.3 | 44.9% | 90.3 | 78.4% | 67.5% | -46.4% (active) | -54.1% (active) | -71.1% (active) | 100 | 96.5 | -59.8% (active) | 62.6 | 85 | -86.5% (active) | -84.6% (active) |  |
| NS(=O)(=O)c1ccc(Nc2nc(N/N=C/c3ccc(C(F)(F)F)cc3)nc(Nc3ccccc3)n2)cc1 | 39.3 | 17.5% | 22.4% | 26.1 | -39.5% (active) | 50.4 | 4.66% (active) | 23.8% | 39.6% | 31.3% | 11.4% | 42 | 33.8 | 18.6% | 34.5 | 14.9 | 9.92% (active) | 27.2% | 14.4 |
| Cn1ccnc1C(=O)/C=C/c1ccc(C(=O)Nc2ccc(NC(=O)CCNC(=O)c3csc(Br)n3)cc2)cc1 | 11.9 | 16% | 102% | 72.9 | 68.2% | 62.2 | 81.3% | 7.51% (active) | 88.6% | 28.6% | 13.2% | 71.2 | 60.6 | 23.9% | 98.8 | 68.3 | 11.5% | 89.3% | 48 |
| COc1ccc(N2C(=O)c3cc(OC)c(OC)cc3NC2SCc2ccccc2)cc1 (stereo unspecified) | 110 | 88.6% | 95.2% | 91.5 | 144% | 110 | 103% | 94.3% | 105% | 96.1% | 116% | 112 | 109 | 108% | 97 | 93.8 | 94.8% | 96.9% | 102 |
| O=C(NCCCNc1cc(-c2cn(-c3ccccc3)nc2-c2cccc(O)c2)ccn1)Nc1cccc(C(F)(F)F)c1 | 66.9 | 13.3% | 17.7% | 18.6 | -14% (active) | 38.6 | -15.3% (active) | 27.5% | 21.1% | -25.3% (active) | 9.99% (active) | 45 | 42.8 | 33.5% | 37.8 | 19.9 | 8.34% (active) | -12.1% (active) | 27.1 |
| C#CCOc1ccccc1C(Nc1ccccc1)c1nnnn1C1CCCCC1 (stereo unspecified) | 105 | 77.5% | 100% | 96.1 | 113% | 93.7 | 88.5% | 101% | 101% | 95.5% | 105% | 102 | 94.7 | 99.9% | 99.6 | 63.3 | 95.4% | 101% | 92.6 |
| Cn1c(SC(C(=O)Nc2ccc(F)cc2)c2ccccc2)nc2ccccc2c1=O (stereo unspecified) | 112 | 103% | 88% | 99.4 | 117% | 106 | 98.2% | 96.1% | 95.6% | 102% | 107% | 91.3 | 98.9 | 103% | 104 | 95.2 | 102% | 114% | 95.8 |
| O=C(/C=C/c1cccc(O)c1)c1ccc(O)cc1 | 15.8 | 23.2% | 106% | 89.3 | 94.8% | 89.9 | 98.2% | 43.3% | 95.3% | 49.6% | 80.7% | 103 | 74.9 | 43.3% | 96.9 | 80 | 32.2% | 101% | 65.3 |
